Most compounds without a hit are left out; they make up all but 12% or so of the library.
HP1b binding inh: HP1-beta chromodomain-methylated histone interaction inhibition; P83916; AlphaScreen HP1-beta / biotin-H3K9me3 peptide binding; Potency, µM (highest dose often 114 µM), actives largely listed as inhibitors; 0.56% of 390,000 active; note: nearly all actives have a fitted effect of over 70% in size
Target sequence (P83916 whole entry, looked up): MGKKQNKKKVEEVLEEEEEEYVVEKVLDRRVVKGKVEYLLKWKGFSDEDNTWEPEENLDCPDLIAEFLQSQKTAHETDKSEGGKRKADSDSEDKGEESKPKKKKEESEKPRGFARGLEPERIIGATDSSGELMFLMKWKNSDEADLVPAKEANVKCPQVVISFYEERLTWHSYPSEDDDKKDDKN
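Compound inhibition of the preformed complex between 50 nM HP1-beta and 50 nM biotinylated H3K9me3 peptide was read by AlphaScreen. Buffer was PBS pH 7.4 with 0.01% Tween-20. Incubations ran 30 min at room temperature, with 10 ug/mL donor/acceptor beads.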
Sfp inh: inhibitors of Bacillus subtilis Sfp phosphopantetheinyl transferase. Q9F4F7. AID 1490. 3.5% of 310,000 active. Potency, µM, usual class: inhibitors. Biochemical Sfp PPTase activity, qHTS;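 note: the enzyme is Sfp with the accession as filed and its product quenches rhodamine fluorescence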
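Compounds were incubated with enzyme (final 15 nM) for 15 min at room temperature before substrate addition started the reaction. Fluorescence at 525 nm excitation, 598 nm emission was recorded immediately and after 30 minutes.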
BAZ2B inh: inhibitors of human BAZ2B bromodomain; AID 504333; 4.4% of 360,000 active; Potency, µM (doses to about 114 µM), most hits filed as inhibitors; AlphaScreen BAZ2B-H3K14Ac peptide displacement; Q9UIF8; note: nearly all actives have a fitted effect of over 60% in size
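Inhibition is scored as reduced AlphaScreen emission. The BAZ2B/b-H3(5-23)K14Ac complex (50 nM each) in PBS pH 7.4, 0.01% Tween-20 meets compound (up to 110 uM) for 30 min at RT before bead addition.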
L3MBTL1 block: inhibitors of human L3MBTL1. AlphaScreen L3MBTL1–H3K9me1 peptide binding. AID 485360. Potency, µM (series often up to 57.1 µM), most hits filed as inhibitors. 0.66% of 230,000 active; note: nearly all actives have a fitted effect of over 60% in size
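L3MBTL1 50 nM + b-AHA-H3(1-15)K9me1 75 nM, 30 min RT; compound added, 30 min RT; streptavidin donor/Ni-chelate acceptor beads 10 ug/mL each final, 30 min RT dark; AlphaScreen read.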
JMJD2A Tudor inh: blocks the human JMJD2A Tudor domain; O75164; AlphaScreen JMJD2A-Tudor / H3K4me3 peptide binding; Potency, µM (titrated, usually from 114 µM), hits mostly inhibitors; 4.4% of 390,000 active; note: nearly all actives have a fitted effect of over 50% in size
G9a block: blocks human histone lysine methyltransferase G9a | G9a H3K9 monomethylation, AlphaScreen, 2 h | Potency, µM (top dose mostly 102 µM), actives largely listed as inhibitors | 8.8% of 350,000 active; note: nearly all actives have a fitted effect of over 75% in size
Target sequence (Q96KQ7 913-1193 limits assumed): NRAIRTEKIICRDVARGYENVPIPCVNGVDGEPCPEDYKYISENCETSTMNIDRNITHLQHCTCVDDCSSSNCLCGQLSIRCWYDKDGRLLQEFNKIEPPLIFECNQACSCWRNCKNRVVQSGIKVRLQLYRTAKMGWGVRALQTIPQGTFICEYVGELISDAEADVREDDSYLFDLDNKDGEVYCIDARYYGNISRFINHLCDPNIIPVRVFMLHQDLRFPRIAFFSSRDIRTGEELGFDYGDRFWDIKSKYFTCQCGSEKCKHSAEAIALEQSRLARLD
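G9a (20 nM) preincubated 15 min RT with compounds, then 500 nM biotinylated H3K9 peptide and 20 uM SAM added; 2 h RT reaction. Monomethyl-H3K9 product detected by AlphaScreen with anti-H3K9me1 antibody, streptavidin donor and anti-rabbit IgG acceptor beads.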
Of the large screens only hits and unclear results are named; the others gave an inactive call; ! = not active in a repeat. Calls come from the whole dose curve; as a rule, active = well fitted curve in the direction sought with a large enough effect; inconclusive = small, poorly fitted or top-dose-only effect, or another doubt; inactive = no such curve, though single readings can be large; an effect the other way counts as inactive or inconclusive.

CN(C(=O)c1cc2nc(-c3ccco3)cc(C(F)(F)F)n2n1)c1ccc(OC(F)(F)Cl)cc1	none (no result: Sfp inh, L3MBTL1 block)
COC(=O)c1cc(NC(=O)c2ccccc2)c(=O)oc1C/C=N\OCc1ccc(Cl)cc1Cl	G9a block 40µM (no result: L3MBTL1 block)
N#Cc1c(-c2cccs2)cc(-c2cccs2)[nH]c1=O	none (no result: L3MBTL1 block)
Fc1ccc(NC(=S)NNc2ncc(C(F)(F)F)cc2Cl)c(F)c1	G9a block inconclusive
CC(C)CC(O)C(=O)Nc1cc(C(F)(F)F)ccc1Cl (stereo unspecified)	none (no result: HP1b binding inh, Sfp inh, BAZ2B inh, L3MBTL1 block, G9a block)
Cn1cccc1/C=N/n1c(-c2ccccc2)n[nH]c1=S	HP1b binding inh inconclusive, BAZ2B inh inconclusive, JMJD2A Tudor inh 3.5µM
O=C(CN(CCc1ccccc1)C(=O)CNS(=O)(=O)c1ccccc1)NCc1ccco1	none
COC(=O)C(CC(=O)c1ccc(Br)cc1)n1nc(C)cc1C (stereo unspecified)	Sfp inh 50µM, BAZ2B inh inconclusive (no result: G9a block)
O=C(NCc1ccco1)c1ccc2c(=O)n(CC3CCCO3)c(=S)[nH]c2c1 (stereo unspecified)	G9a block 8.9µM
Cc1ccccc1NC1=C/C(=N\S(=O)(=O)c2ccc(C(=O)O)cc2)c2ccccc2C1=O	HP1b binding inh 45µM, BAZ2B inh 13µM, JMJD2A Tudor inh 40µM, G9a block 32µM (no result: L3MBTL1 block)
Cc1ccc(N(C(=O)c2csnn2)C(C(=O)NCc2ccccc2)c2ccccn2)cc1 (stereo unspecified)	none (no result: L3MBTL1 block)
O=C(c1ccco1)N1CCN(Cc2nnc(-c3ccccc3)o2)CC1	none (no result: L3MBTL1 block)
Cc1cccc(N2C(=O)CC(Sc3ncn[nH]3)C2=O)c1 (stereo unspecified)	HP1b binding inh inconclusive, Sfp inh 56.2µM, JMJD2A Tudor inh inconclusive, G9a block 7.08µM (no result: L3MBTL1 block)
Cc1nc(C)c(-c2ccc(SCC(=O)Nc3ccccc3F)nn2)s1	none (no result: Sfp inh, L3MBTL1 block)
O=C(O/N=C\c1ccc(N2CCCCC2)c([N+](=O)[O-])c1)c1c(F)cccc1F	HP1b binding inh inconclusive, BAZ2B inh inconclusive, L3MBTL1 block inconclusive, JMJD2A Tudor inh inconclusive, G9a block 14µM
c1c2c(cc3sc(N4CCOCC4)nc13)OCO2	HP1b binding inh inconclusive, Sfp inh 35.5µM, JMJD2A Tudor inh inconclusive
O=C(O)c1ccc(Nc2cc(Cl)c3nonc3c2[N+](=O)[O-])cc1	Sfp inh 35.5µM, G9a block 35.5µM
CCN1CCN(CC(=O)N/N=C/c2cc(Br)cs2)CC1	HP1b binding inh inconclusive, Sfp inh 79µM, BAZ2B inh 25µM, L3MBTL1 block inconclusive, JMJD2A Tudor inh 4µM (no result: G9a block)
O=C(C1CCCN(C2CC(=O)N(c3ccc(F)cc3)C2=O)C1)N1CCCC1 (stereo unspecified)	JMJD2A Tudor inh 31.6µM, G9a block 44.7µM (no result: L3MBTL1 block)
Cc1cc(C)cc(N2C(=O)CC(Sc3ccccc3C(=O)O)C2=O)c1 (stereo unspecified)	Sfp inh 56.2µM, JMJD2A Tudor inh inconclusive, G9a block inconclusive
Cc1ccc(C)c(N2CCN(C3=C(c4ccccc4)C(=O)c4ccccc43)CC2)c1	HP1b binding inh inconclusive, BAZ2B inh inconclusive, JMJD2A Tudor inh 2.5µM, G9a block 3.2µM (no result: Sfp inh, L3MBTL1 block)
COc1ccc(C2=NN(C(=O)c3ccccc3)C(c3ccc(OC)c(OC)c3)C2)c(O)c1 (stereo unspecified)	G9a block 71µM (no result: L3MBTL1 block)
Cc1ccccc1Cn1c(=O)n(C)c(=O)c2sccc21	none
O=C(NN1C(=O)/C(=C/C=C/c2ccco2)SC1=S)c1ccccc1O	HP1b binding inh 12.6µM, Sfp inh 56.2µM, BAZ2B inh 12.6µM, L3MBTL1 block 1.26µM, JMJD2A Tudor inh 8.91µM (no result: G9a block)
COc1ccc(C2/C=C\CN(Cc3ccc(N(C)C)cc3)CC(=O)N2Cc2ccc(F)cc2)cc1 (stereo unspecified)	HP1b binding inh inconclusive, BAZ2B inh 32µM, JMJD2A Tudor inh 25µM, G9a block inconclusive (no result: L3MBTL1 block)
CCOCCCNC(=S)Nc1ccc2nc(N3CCCC3)cc(C)c2c1	G9a block inconclusive
Cc1ccc(CNC(=O)C2c3ccccc3C(=O)N3CCc4ccccc4C23)o1 (stereo unspecified)	Sfp inh 14µM, BAZ2B inh inconclusive, G9a block 32µM
CN(c1ccccc1C(=O)Nc1ccc(CC#N)cc1)S(=O)(=O)c1ccccc1	none
CCc1ccc(-n2c(CCC(=O)O)ccc2-c2ccc(F)cc2)cc1	HP1b binding inh inconclusive, BAZ2B inh inconclusive, JMJD2A Tudor inh inconclusive, G9a block 10µM (no result: Sfp inh, L3MBTL1 block)
COc1ccc(Cn2c(CCC(=O)Nc3ccc(C)cc3)nc3cccnc32)cc1	JMJD2A Tudor inh 79µM! (no result: L3MBTL1 block)
Cc1cc(-c2nc(C)c(C(=O)NNS(=O)(=O)c3ccccc3)s2)no1	none
CCN(CC(=O)Nc1c(F)cccc1F)C(=O)c1cc(C)nc2ccccc12	none (no result: Sfp inh)
Fc1c(CSC(=S)N2CCOCC2)cccc1CSC(=S)N1CCOCC1	none
O=C(CSC(=S)N1CCOCC1)Nc1nccs1	none (no result: L3MBTL1 block)
Cc1cc(C)c(S(=O)(=O)Nc2nnc(C)s2)c(C)c1	JMJD2A Tudor inh inconclusive
CC1CCCN(c2nc(-c3ccccc3O)nc3ccccc23)C1 (stereo unspecified)	none (no result: Sfp inh, L3MBTL1 block)

Compound activity from PubChem BioAssay.
